Experimental data as given in publication PMC7862700, “An all-to-all approach to the identification of sequence-specific readers for epigenetic DNA modifications on cytosine”.

How the values were obtained:
Test in all cases: DAPPL (digital affinity profiling via proximity ligation, sequencing); 10 mM Tris-HCl pH 7.5, 50 mM NaCl, 1 mM DTT, 4% glycerol, room temperature, 30 min; GST-TFs on glutathione beads, 16-mer random dsDNA library, 0.1% formaldehyde crosslink after washing; high values mean tight binding
[1] = target: T1, FLI1 (Homo sapiens, UniProt Q01543 1-452); conditions: protein: recombinant; tags: N-terminal GST; dsDNA, one strand shown
T1 sequence: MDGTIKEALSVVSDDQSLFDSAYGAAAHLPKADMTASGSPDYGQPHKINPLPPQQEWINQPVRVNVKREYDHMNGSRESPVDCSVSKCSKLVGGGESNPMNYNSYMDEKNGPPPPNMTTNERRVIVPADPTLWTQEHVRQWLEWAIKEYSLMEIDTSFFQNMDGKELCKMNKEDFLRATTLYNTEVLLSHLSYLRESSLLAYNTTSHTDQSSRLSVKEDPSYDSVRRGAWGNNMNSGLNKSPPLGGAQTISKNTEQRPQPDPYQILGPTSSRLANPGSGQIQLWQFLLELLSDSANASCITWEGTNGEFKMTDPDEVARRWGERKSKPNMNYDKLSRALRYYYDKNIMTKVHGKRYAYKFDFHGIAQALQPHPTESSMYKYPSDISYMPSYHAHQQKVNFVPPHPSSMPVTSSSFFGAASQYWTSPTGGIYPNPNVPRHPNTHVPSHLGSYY
Outline: (§1)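 Binding signal is given per hexamer as its read frequency for a factor divided by its frequency in the tag-only sample. GST-fused human transcription factors were expressed in yeast, captured on glutathione beads, barcoded with DNA and pooled with that sample, then incubated with 200 nmole of a 16-mer random double-stranded DNA library in Tris/NaCl/DTT/glycerol buffer for 30 min at room temperature. The pools were then washed, crosslinked, proximity-ligated, amplified by PCR and sequenced on an Illumina NextSeq500.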

[2] = target: T2, ELK1 (Homo sapiens, UniProt P19419 1-428); conditions: protein: recombinant; tags: N-terminal GST; dsDNA, one strand shown
T2 sequence: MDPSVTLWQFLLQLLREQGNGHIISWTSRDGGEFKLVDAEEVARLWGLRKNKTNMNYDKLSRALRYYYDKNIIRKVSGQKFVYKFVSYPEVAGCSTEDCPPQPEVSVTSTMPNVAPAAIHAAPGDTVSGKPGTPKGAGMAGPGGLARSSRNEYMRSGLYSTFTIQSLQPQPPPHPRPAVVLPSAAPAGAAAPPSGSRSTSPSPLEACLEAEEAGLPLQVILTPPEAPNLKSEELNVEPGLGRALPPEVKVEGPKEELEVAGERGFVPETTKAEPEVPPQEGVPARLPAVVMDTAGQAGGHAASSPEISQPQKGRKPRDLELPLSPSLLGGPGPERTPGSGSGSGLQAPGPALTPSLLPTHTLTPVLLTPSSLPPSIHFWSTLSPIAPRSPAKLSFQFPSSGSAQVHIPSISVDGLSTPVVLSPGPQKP
Outline: as §1

[3] = target: T3, GABPA (Homo sapiens, UniProt Q06546 1-454); conditions: protein: recombinant; tags: N-terminal GST; dsDNA, one strand shown
T3 sequence: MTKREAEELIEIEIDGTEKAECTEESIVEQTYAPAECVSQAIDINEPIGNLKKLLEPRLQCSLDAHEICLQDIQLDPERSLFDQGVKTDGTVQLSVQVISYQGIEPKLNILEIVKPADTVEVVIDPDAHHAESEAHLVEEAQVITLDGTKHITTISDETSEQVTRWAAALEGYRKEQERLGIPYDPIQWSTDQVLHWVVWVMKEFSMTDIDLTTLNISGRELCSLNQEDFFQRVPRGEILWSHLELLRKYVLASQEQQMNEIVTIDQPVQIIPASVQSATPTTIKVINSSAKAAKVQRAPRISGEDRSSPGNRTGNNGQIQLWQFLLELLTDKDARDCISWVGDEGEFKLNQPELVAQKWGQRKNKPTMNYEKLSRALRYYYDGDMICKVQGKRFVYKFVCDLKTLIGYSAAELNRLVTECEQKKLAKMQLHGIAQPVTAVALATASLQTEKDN
Outline: as §1

[4] = target: T4, ERG (Homo sapiens, UniProt P11308 1-479); conditions: protein: recombinant; tags: N-terminal GST; dsDNA, one strand shown
T4 sequence: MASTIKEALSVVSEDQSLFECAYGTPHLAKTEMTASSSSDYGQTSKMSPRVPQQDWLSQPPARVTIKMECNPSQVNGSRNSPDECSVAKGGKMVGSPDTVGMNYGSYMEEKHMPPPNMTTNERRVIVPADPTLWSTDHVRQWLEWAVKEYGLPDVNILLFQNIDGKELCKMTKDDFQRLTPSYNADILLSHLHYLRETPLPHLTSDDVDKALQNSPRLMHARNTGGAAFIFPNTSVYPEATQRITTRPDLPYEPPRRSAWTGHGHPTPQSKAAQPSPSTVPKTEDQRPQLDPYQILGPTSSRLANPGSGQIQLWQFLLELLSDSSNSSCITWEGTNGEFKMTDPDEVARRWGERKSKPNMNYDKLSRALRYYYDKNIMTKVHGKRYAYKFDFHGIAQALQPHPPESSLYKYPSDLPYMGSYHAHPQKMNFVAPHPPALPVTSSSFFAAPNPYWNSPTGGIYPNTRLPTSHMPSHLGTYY
Outline: as §1

[5] = target: ELF1 (Homo sapiens, UniProt P32519 1-619); conditions: protein: recombinant; tags: N-terminal GST; dsDNA, one strand shown
Chain of ELF1 (P32519 whole entry): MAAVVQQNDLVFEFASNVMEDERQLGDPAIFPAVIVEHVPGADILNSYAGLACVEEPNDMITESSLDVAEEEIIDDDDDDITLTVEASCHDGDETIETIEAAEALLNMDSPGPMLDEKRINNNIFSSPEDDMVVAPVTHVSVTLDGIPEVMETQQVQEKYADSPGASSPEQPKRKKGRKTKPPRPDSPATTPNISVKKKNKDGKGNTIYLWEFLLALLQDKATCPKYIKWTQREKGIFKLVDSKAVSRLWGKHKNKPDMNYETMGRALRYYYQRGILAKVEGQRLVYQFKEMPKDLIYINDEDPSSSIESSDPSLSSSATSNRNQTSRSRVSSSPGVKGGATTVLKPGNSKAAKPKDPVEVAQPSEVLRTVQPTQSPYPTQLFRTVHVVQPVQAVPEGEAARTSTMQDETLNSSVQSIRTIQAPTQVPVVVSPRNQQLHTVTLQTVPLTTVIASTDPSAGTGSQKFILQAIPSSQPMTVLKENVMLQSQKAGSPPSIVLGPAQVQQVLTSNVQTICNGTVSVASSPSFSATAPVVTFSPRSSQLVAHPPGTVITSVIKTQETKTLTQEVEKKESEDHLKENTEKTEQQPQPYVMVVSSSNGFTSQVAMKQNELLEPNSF
Outline: as §1

[6] = target: T5, EHF (Homo sapiens, UniProt Q9NZC4 1-300); conditions: protein: recombinant; tags: N-terminal GST; dsDNA, one strand shown
T5 sequence: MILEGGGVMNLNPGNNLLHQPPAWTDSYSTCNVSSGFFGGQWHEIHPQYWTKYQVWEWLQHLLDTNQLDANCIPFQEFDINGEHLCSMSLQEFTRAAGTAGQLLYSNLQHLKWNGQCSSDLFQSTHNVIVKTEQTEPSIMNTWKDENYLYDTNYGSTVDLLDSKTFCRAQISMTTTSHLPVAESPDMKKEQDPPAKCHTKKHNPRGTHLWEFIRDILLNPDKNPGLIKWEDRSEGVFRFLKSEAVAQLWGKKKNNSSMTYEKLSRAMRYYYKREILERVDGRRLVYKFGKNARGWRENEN
Outline: as §1

[7] = target: SPI1 (Homo sapiens, UniProt P17947 1-270); conditions: protein: recombinant; tags: N-terminal GST; dsDNA, one strand shown
Outline: as §1

[8] = target: SPIB (Homo sapiens, UniProt Q01892 1-262); conditions: protein: recombinant; tags: N-terminal GST; dsDNA, one strand shown
Chain of SPIB (Q01892 whole entry): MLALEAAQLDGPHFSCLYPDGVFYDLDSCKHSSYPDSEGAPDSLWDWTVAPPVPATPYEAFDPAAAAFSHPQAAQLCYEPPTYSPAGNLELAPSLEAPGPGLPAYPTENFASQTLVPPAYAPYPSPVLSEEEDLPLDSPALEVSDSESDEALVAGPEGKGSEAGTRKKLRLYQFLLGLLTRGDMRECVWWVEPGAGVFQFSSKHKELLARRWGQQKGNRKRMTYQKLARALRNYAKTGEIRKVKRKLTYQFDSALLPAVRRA
Outline: as §1

[9] = target: T6, ELK3 (Homo sapiens, UniProt P41970 1-407); conditions: protein: recombinant; tags: N-terminal GST; dsDNA, one strand shown
T6 sequence: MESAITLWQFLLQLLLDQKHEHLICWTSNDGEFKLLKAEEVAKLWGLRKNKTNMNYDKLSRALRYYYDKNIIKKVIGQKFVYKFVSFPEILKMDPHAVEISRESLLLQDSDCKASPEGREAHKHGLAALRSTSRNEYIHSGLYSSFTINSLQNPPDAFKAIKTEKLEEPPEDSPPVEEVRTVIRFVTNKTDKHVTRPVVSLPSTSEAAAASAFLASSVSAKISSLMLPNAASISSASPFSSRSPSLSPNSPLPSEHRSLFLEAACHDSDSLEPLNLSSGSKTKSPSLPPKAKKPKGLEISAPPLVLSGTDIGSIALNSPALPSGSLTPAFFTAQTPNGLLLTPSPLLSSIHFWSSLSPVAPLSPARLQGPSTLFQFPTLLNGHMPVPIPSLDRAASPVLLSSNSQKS
Outline: as §1

[10] = target: T7, FEV (Homo sapiens, UniProt Q99581 1-238); conditions: protein: recombinant; tags: N-terminal GST; dsDNA, one strand shown
T7 sequence: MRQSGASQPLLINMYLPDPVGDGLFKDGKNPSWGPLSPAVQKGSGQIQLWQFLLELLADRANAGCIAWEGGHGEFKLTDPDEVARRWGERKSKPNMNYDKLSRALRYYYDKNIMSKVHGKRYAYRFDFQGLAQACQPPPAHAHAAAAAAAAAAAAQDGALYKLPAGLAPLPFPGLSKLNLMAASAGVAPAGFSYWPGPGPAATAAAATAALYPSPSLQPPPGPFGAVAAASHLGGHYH
Outline: as §1

[11] = target: ETV5 (Homo sapiens, UniProt P41161 1-510); conditions: protein: recombinant; tags: N-terminal GST; dsDNA, one strand shown
Chain of ETV5 (P41161 whole entry): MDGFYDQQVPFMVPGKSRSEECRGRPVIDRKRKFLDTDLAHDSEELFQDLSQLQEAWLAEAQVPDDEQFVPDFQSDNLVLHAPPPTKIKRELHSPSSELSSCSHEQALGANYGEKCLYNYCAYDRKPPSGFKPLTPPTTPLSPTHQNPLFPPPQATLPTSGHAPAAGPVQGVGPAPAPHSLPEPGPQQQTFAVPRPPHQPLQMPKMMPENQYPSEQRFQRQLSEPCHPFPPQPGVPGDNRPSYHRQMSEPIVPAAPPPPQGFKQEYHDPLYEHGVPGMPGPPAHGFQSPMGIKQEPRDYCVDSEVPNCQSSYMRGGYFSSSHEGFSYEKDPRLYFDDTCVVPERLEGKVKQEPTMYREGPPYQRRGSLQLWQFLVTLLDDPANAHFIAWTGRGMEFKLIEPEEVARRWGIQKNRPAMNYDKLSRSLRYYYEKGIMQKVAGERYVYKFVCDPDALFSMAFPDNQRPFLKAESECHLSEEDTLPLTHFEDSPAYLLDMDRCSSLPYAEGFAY
Outline: as §1

[12] = target: HSF1 (Homo sapiens, UniProt Q00613 1-529); conditions: protein: recombinant; tags: N-terminal GST; chain copies: 3; dsDNA, one strand shown
Chain of HSF1 (Q00613 whole entry): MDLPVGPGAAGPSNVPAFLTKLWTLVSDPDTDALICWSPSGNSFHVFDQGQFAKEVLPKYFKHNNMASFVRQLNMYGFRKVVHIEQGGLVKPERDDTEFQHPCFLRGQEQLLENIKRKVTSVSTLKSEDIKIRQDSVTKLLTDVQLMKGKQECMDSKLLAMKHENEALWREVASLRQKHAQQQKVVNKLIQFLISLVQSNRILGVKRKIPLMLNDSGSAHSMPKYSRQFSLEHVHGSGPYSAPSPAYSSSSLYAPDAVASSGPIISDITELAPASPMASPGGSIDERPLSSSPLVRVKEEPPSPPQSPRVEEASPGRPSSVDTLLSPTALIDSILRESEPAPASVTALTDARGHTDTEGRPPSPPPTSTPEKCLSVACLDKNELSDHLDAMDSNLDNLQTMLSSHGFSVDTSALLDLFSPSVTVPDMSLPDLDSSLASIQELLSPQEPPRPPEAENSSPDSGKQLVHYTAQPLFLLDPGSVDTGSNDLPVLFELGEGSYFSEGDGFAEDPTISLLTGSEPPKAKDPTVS
Outline: as §1

[13] = target: T8, SPIC (Homo sapiens, UniProt Q8N5J4 1-248); conditions: protein: recombinant; tags: N-terminal GST; dsDNA, one strand shown
T8 sequence: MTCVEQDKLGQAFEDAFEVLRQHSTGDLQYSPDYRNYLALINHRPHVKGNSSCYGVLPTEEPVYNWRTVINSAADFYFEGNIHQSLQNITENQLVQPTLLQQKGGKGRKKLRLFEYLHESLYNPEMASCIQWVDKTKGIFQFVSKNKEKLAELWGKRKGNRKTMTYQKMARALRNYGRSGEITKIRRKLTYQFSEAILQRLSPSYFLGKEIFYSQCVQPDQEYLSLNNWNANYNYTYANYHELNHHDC
Outline: as §1

[14] = target: ELF4 (Homo sapiens, UniProt Q99607 1-663); conditions: protein: recombinant; tags: N-terminal GST; dsDNA, one strand shown
Chain of ELF4 (Q99607 whole entry): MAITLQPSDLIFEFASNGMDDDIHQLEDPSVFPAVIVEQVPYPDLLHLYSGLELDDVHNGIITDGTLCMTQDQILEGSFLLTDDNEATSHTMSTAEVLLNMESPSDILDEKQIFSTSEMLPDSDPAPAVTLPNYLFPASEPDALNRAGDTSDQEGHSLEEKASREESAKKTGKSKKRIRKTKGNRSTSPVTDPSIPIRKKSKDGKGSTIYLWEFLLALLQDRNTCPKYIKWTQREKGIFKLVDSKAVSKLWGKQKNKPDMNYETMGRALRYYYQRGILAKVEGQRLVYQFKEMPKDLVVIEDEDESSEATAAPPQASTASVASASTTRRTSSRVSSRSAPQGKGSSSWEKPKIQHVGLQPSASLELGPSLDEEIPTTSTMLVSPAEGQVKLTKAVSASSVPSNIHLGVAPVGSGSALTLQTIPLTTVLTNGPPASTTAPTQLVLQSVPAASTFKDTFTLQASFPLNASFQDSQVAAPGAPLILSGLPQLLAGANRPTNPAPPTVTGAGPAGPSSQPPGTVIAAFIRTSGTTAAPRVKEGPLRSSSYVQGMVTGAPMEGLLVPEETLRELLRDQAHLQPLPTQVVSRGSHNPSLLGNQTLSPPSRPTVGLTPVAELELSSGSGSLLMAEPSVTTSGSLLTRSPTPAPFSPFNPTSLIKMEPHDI
Outline: as §1

[15] = target: T9, ELK4 (Homo sapiens, UniProt P28324-2 1-405); conditions: protein: recombinant; tags: N-terminal GST; dsDNA, one strand shown
T9 sequence: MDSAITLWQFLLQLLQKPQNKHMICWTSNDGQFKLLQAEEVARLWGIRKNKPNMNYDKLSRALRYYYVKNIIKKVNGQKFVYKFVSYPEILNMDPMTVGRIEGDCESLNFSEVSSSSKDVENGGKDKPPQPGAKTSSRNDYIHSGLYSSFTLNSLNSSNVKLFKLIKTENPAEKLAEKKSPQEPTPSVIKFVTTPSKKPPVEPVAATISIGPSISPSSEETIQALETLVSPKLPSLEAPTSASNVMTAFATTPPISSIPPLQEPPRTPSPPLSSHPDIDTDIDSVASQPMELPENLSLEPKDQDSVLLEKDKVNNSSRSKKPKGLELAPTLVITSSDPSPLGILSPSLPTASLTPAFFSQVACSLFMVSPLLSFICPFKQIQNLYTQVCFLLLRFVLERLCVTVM
Outline: as §1

[16] = target: T10, ETV2 (Homo sapiens, UniProt O00321 1-342); conditions: protein: recombinant; tags: N-terminal GST; dsDNA, one strand shown
T10 sequence: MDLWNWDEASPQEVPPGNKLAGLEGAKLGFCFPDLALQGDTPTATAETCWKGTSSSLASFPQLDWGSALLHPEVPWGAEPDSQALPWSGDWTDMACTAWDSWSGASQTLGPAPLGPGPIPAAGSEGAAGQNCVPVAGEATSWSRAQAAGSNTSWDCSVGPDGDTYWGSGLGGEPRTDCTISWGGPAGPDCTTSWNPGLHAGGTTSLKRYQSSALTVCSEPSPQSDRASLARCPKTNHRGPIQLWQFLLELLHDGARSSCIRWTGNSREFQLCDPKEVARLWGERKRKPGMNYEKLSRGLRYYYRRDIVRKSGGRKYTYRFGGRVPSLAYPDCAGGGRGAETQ
Outline: as §1

[17] = target: T11, ELF3 (Homo sapiens, UniProt P78545 1-371); conditions: protein: recombinant; tags: N-terminal GST; dsDNA, one strand shown
T11 sequence: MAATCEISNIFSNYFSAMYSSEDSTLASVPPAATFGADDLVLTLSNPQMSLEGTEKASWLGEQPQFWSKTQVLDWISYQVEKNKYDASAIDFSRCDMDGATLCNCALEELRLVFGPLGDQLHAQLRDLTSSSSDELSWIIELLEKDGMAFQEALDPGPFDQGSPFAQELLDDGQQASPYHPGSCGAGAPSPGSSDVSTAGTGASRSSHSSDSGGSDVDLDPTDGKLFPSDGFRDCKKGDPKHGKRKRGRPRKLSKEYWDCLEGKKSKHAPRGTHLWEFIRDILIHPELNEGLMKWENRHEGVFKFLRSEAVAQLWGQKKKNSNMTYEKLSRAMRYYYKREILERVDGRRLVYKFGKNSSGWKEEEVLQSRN
Outline: as §1

[18] = target: CRX (Homo sapiens, UniProt O43186 1-299); conditions: protein: recombinant; tags: N-terminal GST; dsDNA, one strand shown
Chain of CRX (O43186 whole entry): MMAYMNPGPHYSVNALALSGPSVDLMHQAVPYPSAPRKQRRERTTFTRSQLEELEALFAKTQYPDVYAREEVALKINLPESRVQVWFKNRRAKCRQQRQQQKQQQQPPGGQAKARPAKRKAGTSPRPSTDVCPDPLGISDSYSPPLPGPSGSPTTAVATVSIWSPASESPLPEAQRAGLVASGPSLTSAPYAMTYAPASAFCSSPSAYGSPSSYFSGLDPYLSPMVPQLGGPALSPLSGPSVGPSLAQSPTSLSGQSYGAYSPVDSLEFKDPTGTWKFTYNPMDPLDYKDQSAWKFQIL
Outline: as §1

[19] = target: ETV1 (Homo sapiens, UniProt P50549 1-477); conditions: protein: recombinant; tags: N-terminal GST; dsDNA, one strand shown
Chain of ETV1 (P50549 whole entry): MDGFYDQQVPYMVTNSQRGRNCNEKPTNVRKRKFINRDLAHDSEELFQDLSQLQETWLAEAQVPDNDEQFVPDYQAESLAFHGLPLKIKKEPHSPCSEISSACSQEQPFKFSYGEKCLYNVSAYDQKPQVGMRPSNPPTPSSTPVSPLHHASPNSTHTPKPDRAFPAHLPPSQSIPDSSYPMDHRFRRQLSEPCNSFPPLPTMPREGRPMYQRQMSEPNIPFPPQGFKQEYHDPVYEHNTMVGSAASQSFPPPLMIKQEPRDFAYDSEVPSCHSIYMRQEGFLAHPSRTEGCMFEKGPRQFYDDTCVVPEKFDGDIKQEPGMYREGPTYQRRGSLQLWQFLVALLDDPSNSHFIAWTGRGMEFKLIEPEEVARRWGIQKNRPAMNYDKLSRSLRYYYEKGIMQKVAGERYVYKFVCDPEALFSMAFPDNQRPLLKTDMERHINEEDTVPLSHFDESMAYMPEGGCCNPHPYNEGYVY
Outline: as §1

With TTTCGT the binding signal [1] was 1.31 fold enrichment (6-mer frequency, TF over GST control), the binding signal [2] was 1.38 fold enrichment (6-mer frequency, TF over GST control) and the binding signal [3] was 1.37 fold enrichment (6-mer frequency, TF over GST control). For the same sequence, the binding signal [4] was 1.23 fold enrichment (6-mer frequency, TF over GST control), the binding signal [5] was 1.41 fold enrichment (6-mer frequency, TF over GST control) and the binding signal [6] was 1.46 fold enrichment (6-mer frequency, TF over GST control). The binding signal [7] was 1.27 fold enrichment (6-mer frequency, TF over GST control), the binding signal [8] was 1.47 fold enrichment (6-mer frequency, TF over GST control) and the binding signal [9] was 1.25 fold enrichment (6-mer frequency, TF over GST control). For the same sequence, the binding signal [10] was 1.35 fold enrichment (6-mer frequency, TF over GST control), the binding signal [11] was 1.41 fold enrichment (6-mer frequency, TF over GST control) and the binding signal [12] was 1.48 fold enrichment (6-mer frequency, TF over GST control). For the same sequence, the binding signal [13] was 1.36 fold enrichment (6-mer frequency, TF over GST control), the binding signal [14] was 1.34 fold enrichment (6-mer frequency, TF over GST control) and the binding signal [15] was 1.49 fold enrichment (6-mer frequency, TF over GST control). For the same sequence, the binding signal [16] was 1.32 fold enrichment (6-mer frequency, TF over GST control), the binding signal [17] was 1.33 fold enrichment (6-mer frequency, TF over GST control) and the binding signal [18] was 1.43 fold enrichment (6-mer frequency, TF over GST control). The binding signal [19] was 1.38 fold enrichment (6-mer frequency, TF over GST control).
